Bioassay records from PubChem.
GAA inh – blocks human lysosomal alpha-glucosidase; purified human GAA, 4-MU-alpha-glucoside fluorescence; Potency, µM (top dose mostly 76.9 µM), for the others: at the top dose activity change, negative = inhibition, most hits filed as inhibitors; P10253; 200,000 tested, 0.005% active; AID 1466;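 note: plate controls were uninhibited enzyme wells for no effect and no-enzyme background for full effect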
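Endpoint fluorogenic read: 20 min room-temperature reaction of 4 nM human alpha-glucosidase with 400 uM 4-methylumbelliferyl-alpha-D-pyranoside, pH 5.0, quenched with 1M NaOH/1M glycine pH 10. AC50 from Hill modeling.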
GAA glycogen – GAA glycogen-cleavage inhibition or activation | P10253 | AID 2100 | recombinant GAA, glycogen substrate, Amplex Red glucose oxidase fluorescence | Potency, µM (series often up to 76.4 µM), for the others: at the highest dose activity change, negative = inhibition, actives largely listed as inhibitors | 300,000 tested, 0.38% active;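 note: 0% = full enzyme reaction and -100% = no-enzyme basal signal; the screen sought inhibitors and activators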
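Natural-substrate format: glycogen cleavage by 4 nM human enzyme, glucose read by Amplex Red coupling (Ex 573, Em 610 nm). Normalized to enzyme and no-enzyme controls.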
Lamin A splicing – LMNA splicing modulation; HeLa LMNA splicing GFP/RFP minigene ratio, 48 h; AID 1487; Potency, µM (series often up to 46.1 µM), for inactives: top-dose ratio change, negative = inhibition, hits mostly inhibitors; 200,000 tested, 0.01% active; active = well fitted inhibition curve with a large enough effect in the signal ratio, with a control signal flat, not every such curve was filed as active; inconclusive = small, poorly fitted or top-dose-only effect, or effect the other way, or a change in a side signal; the % refers to the signal ratio
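S3 HeLa cells stably expressing lamin A-EGFP splicing minigene plus DsRed2, 600 cells/well, 48 h compound exposure at 37C. Laser-scanning cytometry; analysed as GFP (500-530 nm)/RFP (575-640 nm) total intensity ratio; 0.5% DMSO vehicle.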
Luc counter – Kinase-Glo luciferase inhibition (counter-screen); Q27757; Potency, µM (titrated, usually from 38.3 µM), inactives show top-dose activity change, negative = inhibition, actives largely listed as inhibitors; 200,000 tested, 0.28% active; Kinase-Glo luciferase, ATP luminescence, 8 min; note: nearly all actives have a fitted effect of over 60% in size
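Compound is pinned into ATP-containing buffer (10 uM ATP, imidazole pH 7.2, 7 mM MgCl2). Kinase-Glo luciferase reagent is then added. Light output is recorded following an 8-min room-temperature incubation.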
N370S GC – inhibits or activates N370S mutant glucocerebrosidase; Potency, µM (titrated, usually from 59.4 µM), without a hit: at the top dose activity change, negative = inhibition, most hits filed as inhibitors; P04062; 330,000 tested, 0.092% active; N370S GC spleen homogenate, 4MU-glucoside fluorescence;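 note: 0% = full enzyme activity and -100% = no enzyme basal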
aGlu spleen mod – lysosomal alpha-glucosidase (human) modulation; human spleen homogenate, 4-MU-alpha-glucoside fluorescence; Potency, µM (top dose mostly 79.9 µM), inactives show top-dose activity change, negative = inhibition, actives largely listed as inhibitors; 240,000 tested, 0.006% active; AID 2112;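 note: 0% = enzyme with vehicle and -100% = no enzyme basal signal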
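Human spleen homogenate (1 ug) with 4-methylumbelliferyl-alpha-D-glucopyranoside (1 mM final) in 50 mM citrate/phosphate pH 5.0, 0.01% Tween-20; 40 min at 37 C. Stopped at pH 10; 4-MU fluorescence Ex 365/Em 440 nm; AC50 by Hill fit.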
The depositor's hits bear a star; ? = inconclusive; . = no result shown; [ ] = another dose, or the depositor's remark. The list is not random: actives were taken first. Their share in the collection is about 0.52%. Unless noted, calls come from the whole dose curve; as a rule, active = well fitted curve in the direction sought with a large enough effect; inconclusive = small, poorly fitted or top-dose-only effect, or another doubt; inactive = no such curve, though single readings can be large; an effect the other way counts as inactive or inconclusive. Unless noted, % is set by controls: 0 for no effect and ±100 for the full control effect; potency is the fitted concentration of half-maximal effect.

SMILES	GAA inh	GAA glycogen	Lamin A splicing	Luc counter	N370S GC	aGlu spleen mod
COc1cc(/C=N/Nc2ccccn2)ccc1O	.	25µM*	.	.	-14%	-4%
CCC(=O)Nc1cccc(C(=O)N(Cc2ccccc2)Cc2ccccc2)c1	.	-3%[76.3 µM]	.	.	7.1µM*	.
O=[N+]([O-])c1cc(-c2nnc(Nc3ccc(O)cc3)c3ccccc23)ccc1N1CCOCC1	-4%	16µM*	?	0%	?	-1%
C1CCN(C2CCN(c3nc4nonc4nc3N3CCSCC3)CC2)C1	-10%	2%	?	-4%	-18%	6%
O=C(NNC(=O)c1sccc1-n1cccc1)c1ccccc1	9%	-19%	-8%	3%	-2%	-5%
CCOC(=O)c1sc(NC(=O)c2ccc(C)o2)nc1C	-14%	-14%	-8%	?	-4%	0%
COc1cc(/C=N/NC(=O)NC2CCCCC2)cc(OC)c1O	.	-9%	.	.	7%	-1%
Cc1cccc(Nc2nc(-c3ccc(O)cc3O)cs2)n1	.	40µM*	.	.	-1%	.
NNc1nc(-c2ccccc2)cc(-c2ccccc2O)n1	2%	11µM*	?	-1%	4%	-6%
COc1cc(OC)cc(C(=O)Nc2cc(-c3nc4cc(Cl)ccc4o3)ccc2Cl)c1	.	4%[76.3 µM]	.	.	.	.
O=c1c(Cl)c(N2CCCCC2)cnn1-c1nc2ccccc2[nH]1	2%	2%	-2%[0.0737 µM]	1.6µM*	12%	-12%
CC(=C/c1ccccc1)/C=N/n1c(-c2ccco2)n[nH]c1=S	-15%	25µM*	?	-1%	21%	-1%
Cc1cc(C(=O)NNC(=S)Nc2ccccc2)nn1C	12%	3.5µM*	.	-4%	-1%	-5%
Oc1ccc(-c2csc(Nc3ncccn3)n2)cc1O	-3%	7µM*	-7%[46 µM]	-1%	-5%	6%
COc1ccc2cc(-c3cc(C(=O)O)c4ccccc4n3)ccc2c1	-3%	1%	?	7.9µM*	-21%	-14%
CN=c1scc(-c2cccs2)n1/N=C/c1ccc(O)c(O)c1O	?	?	-11%	-26%	-8%	3%
Cc1nc(C#N)c(N/N=C/c2cccc(Cl)c2)o1	-9%	32µM*	?	-7%	7%	1%
C/C(CCN1CCCCc2nc(C)c(C)cc21)=N\O[C@@H](C)CN1CCCc2nc(C)c(C)cc21	.	.	.	.	3%[12.8 µM]	2%[17.4 µM]
O=[N+]([O-])c1cc(C(F)(F)F)ccc1NCCc1c[nH]c2ccc(O)cc12	-8%	9.9µM*	?	7%	13%	-6%
O=C1CC(N2CCN(c3ccc(O)cc3)CC2)C(=O)N1Cc1cccs1 (stereo unspecified)	-3%	6.3µM*	?	4%	-6%	-11%
Cc1c(N=Cc2cc3c(cc2Cl)OCO3)c(=O)n(-c2ccccc2)n1C	-8%	?	-8%	0%	7%	3%
COc1cccc([C@@H]2Oc3ccc(Br)cc3C[C@H]2OC(=O)N[C@H](C)C2CCCCC2)c1	.	.	.	2%	-19%	4%
C#CCOCCOCCOCCNc1nc(N2CCN(C(=O)[C@H](C)n3cc(CCCN=C(N)N)nn3)CC2)nc(N2CCN(C(=O)[C@H](CCCCN)n3cc(CCCC)nn3)CC2)n1	-2%	3%	-6%	0%	1%	-8%
Nc1nc(N2CCN(Cc3ccccc3)CC2)n[nH]1	7%	5.6µM*	.	2%	-1%	-4%
O=C1C2Sc3[nH]c(=O)sc3C(c3cc([N+](=O)[O-])ccc3O)C2C(=O)N1c1ccccc1 (stereo unspecified)	.	?	.	.	?	-13%
Oc1cnn(-c2ccccc2)c1	4%	20µM*	-27%	-2%	1%	5%
Cn1c(=O)c2[nH]c(Nc3ccccc3)nc2n(C)c1=O	-5%	7.1µM*	?	-1%	0%	2%
O=C(O)CC/C(=N/Nc1ncc(C(F)(F)F)cc1Cl)C(=O)O	-3%	18µM*	?	2%	-8%	-2%
